# Out of some 65,000 compounds screened, about 2,100 (3.2%) showed an effect of 50% or more. The median lay at about -52%. This is one part of a sample in which strong results are shown more often than they occur.
# Tested on: Plasmodium falciparum
# Test: Screen against P. falciparum Asexual Blood Stage (ABS), at 5uM
# Assay type: functional, Dd2
# Conditions: tested at 5 uM
row,Structure (SMILES),INHIBITION [%]
1,CCOC(=O)C1CN(CC2CC2)Cc2ncn(CC)c21 (centres undefined),14
2,Cc1nc(CN2CCc3ncnc(-c4cccnc4)c3CC2)cs1,-30.7
3,CN1CCN(CCCNS(=O)(=O)Cc2ccccc2F)CC1,18.6
4,CC1(C)[C@@H]2CC=C(CN3CCCn4nc(C(=O)NCCO)cc4C3)[C@H]1C2,-43.4
5,CN(Cc1ccccn1)C1CCCN(Cc2noc(C3CC3)n2)C1 (centres undefined),-128
6,CC(C)Cc1cc(-c2cc(-c3ccc[nH]3)nc(N)c2C#N)n[nH]1,61.3
7,CN(C)C1(CNC(=O)Cc2ccc(F)cc2)CCOCC1,0.427
8,CCOCc1nn(CC2CC2)c2c1CN(Cc1cccs1)CC2,-70.5
9,CCn1cc(CN2CCN(Cc3cccc(OC)c3)C(=O)C2)cc1C#N,47.9
10,O=C(Cn1ccnc1)N1C[C@@H]2CC[C@H](Oc3ccccc3Cl)[C@@H]2C1,-43.2
11,CCS(=O)(=O)NC[C@]12COC[C@H]1CN(Cc1ccsc1)C2,19.6
12,Cc1nc(C2CCCN2CC(=O)NCCOc2ccccc2)no1 (centres undefined),-62.7
13,CC(NCCn1cccn1)c1cc(F)ccc1F (centres undefined),0.681
14,O=C(NCc1ccco1)[C@H]1CC[C@@H]2[C@@H](CCN2Cc2nccs2)O1,-11.2
15,O=C1NCCCC12CCN(Cc1ccc(SC3CCCCC3)o1)C2 (centres undefined),56.4
16,COCCOc1ccc(CNc2nc3ccccc3nc2N)cn1,-49.5
17,Cc1ccc(N2CC[C@@H]3[C@@H]2CCN3C(=O)Cc2ccccc2)nn1,-79
18,Cc1cccc(-c2noc(CN3CCOC(Cn4cccn4)C3)n2)c1 (centres undefined),51.2
19,COCC1c2nnn(C)c2CCN1C(=O)CCc1cccc(OC)c1 (centres undefined),-85.3
20,CC(C)c1noc(CN2CCN(C(=O)c3cccnc3O)CC2)n1,-63.3
21,COc1cc2c(cc1CN1CCc3sccc3C1C)OCO2 (centres undefined),69.3
22,O=C(CCc1nc(-c2ccsc2)no1)NCC1CCN(C2CC2)C1 (centres undefined),2.06
23,Cc1cnn(CC2CCN(CC(O)CN3CCC(C)CC3)CC2)c1 (centres undefined),63.8

row,Structure (SMILES),INHIBITION [%]
1,Cc1cc(C)c2cc(CNCC3CCCO3)c3nn(C)c(=O)n3c2c1 (centres undefined),7.98
2,Cc1nc2c(c(N(C)Cc3ccccc3-n3cccn3)n1)CCNCC2,-3.02
3,COc1ccc(CN)c(OC(F)F)c1,-30
4,N#Cc1cccc(C(=O)N2CCN(c3ncccn3)CC2)c1,-150
5,COc1ccc(-n2ccc(CNCc3ccc(OC)c(O)c3)n2)cc1,-17.9
6,CC(=O)Nc1nc(C(=O)N2CCCC(n3cncn3)C2)cs1 (centres undefined),-101
7,CCc1nc(C2CCCN2CCCS(=O)(=O)c2ccccc2)no1 (centres undefined),48.7
8,Nc1ncc(-c2ccc(Cl)cc2)c(C2CCCNC2)n1 (centres undefined),48.9
9,Cc1cccc(CC(=O)N2CCCC(c3n[nH]c4nccnc34)C2)c1 (centres undefined),-9.5
10,Cn1cc(N2C[C@@H]3CN(CC4CCOCC4)C[C@@H]3C2=O)cn1,-67.1
11,O=c1oc2ccccc2n1CCCN1CCCC1c1ccc(O)cc1 (centres undefined),54.1
12,CC(C)(C)OC(=O)NC1CCCN(Cc2cccs2)C1 (centres undefined),25.8
13,Cc1cc2n(n1)CC(CNCc1ccc(Oc3ccccc3)nc1)CN2 (centres undefined),58.9
14,CN1CC[C@]2(CN(CC3CCOC3)C[C@H]2c2ccccc2)C1=O (some centres undefined),-65.9
15,CN1CCC2(Cc3ccccc3CN(C(=O)Cc3cccc(Cl)c3)C2)C1 (centres undefined),54.8
16,COCCN1CCC2(CC1)CC(NC(=O)CN(C)C)c1ccccc1O2 (centres undefined),67.7
17,CC(C)C(NCc1ccc(Cn2cncn2)cc1)c1ccc(F)cn1 (centres undefined),-59.5
18,CN1CCCC1CNC(=O)CCCOc1ccc(F)cc1 (centres undefined),48.7
19,c1cc(CCN2CCC(NCc3ccsc3)CC2)ccn1,-8.86
20,CN(C)CC1(O)CCCN(c2nc(-c3ccccc3)no2)CC1 (centres undefined),-61.2
21,CC(C)Oc1cccc(CN2CCC(c3n[nH]c4ncccc34)CC2)c1,-51.3
22,Cn1ccnc1CCNC(=O)C1CCCN(Cc2cccc(F)c2)C1 (centres undefined),59.3
23,O=c1[nH]c(-c2ccncc2)ncc1-c1ccnc(NC2CCCCC2)n1,-61.7

row,Structure (SMILES),INHIBITION [%]
1,CC(CNC(=O)C1(c2ccc(F)cc2)CC1)CN1CCCC1=O (centres undefined),11.4
2,CC(O)CN1CCC(CN(C)C(=O)NC2CC2)CC1 (centres undefined),-50.7
3,CC(=O)c1cccc(NCC(=O)NC(N)=O)c1,-105
4,CCc1ccccc1OCC(=O)Nc1ccnc(OCCN(C)C)c1,59.7
5,COc1ccc(F)cc1S(=O)(=O)NCC(c1cccn1C)N(C)C (centres undefined),-7.7
6,COc1cc(CN2CCCC(Nc3cccc(F)c3)C2)cc(OC)c1O (centres undefined),36.9
7,Cc1c[nH]c(C2CCCN(C(=O)CCc3c(C)n[nH]c3C)C2)n1 (centres undefined),-98.1
8,O=C(CN1CCCC(Cn2cncn2)C1)NCCCc1ccccc1 (centres undefined),-62.6
9,COc1ccc(OC)c(C2CCN(C3CCOCC3)C2)c1 (centres undefined),-74.2
10,O=C(NCc1nn(-c2ccccc2)c2c1CCC2)C1CC1,-137
11,c1cc(-c2cn3nccc3nc2C2CCCCC2)nc(N2CCCC2)n1,3.54
12,O=C(c1ncccn1)N1C[C@H]2CCC[C@@]2(COc2ccccn2)C1,14.9
13,COc1nc2ccn(CCc3cnccn3)c(=O)c2cc1C#N,-11.9
14,Cc1cnn(CC2CCN(CC(O)COc3ccc(F)cc3)CC2)c1 (centres undefined),-39.2
15,Cc1nc(CN2CCCC2Cn2cccn2)nc2ccccc12 (centres undefined),55.5
16,O=S(=O)(NC1CCC12CCN(CC1CCOCC1)CC2)c1ccccc1 (centres undefined),-62.3
17,CN(Cc1ccc(F)cc1F)Cc1cc2c(cc1Br)OCCO2,-30.1
18,COc1ccc(CNCCc2cc(F)cc3c2OCOC3)c(OC)c1,55.4
19,CC(C)N1[C@H](CN2CCCC2)C[C@@H]2CN(Cc3cnn(C)c3)CC[C@@H]21,-20.1
20,CN1N=C(C(=O)N(Cc2ccco2)C2CC2)CCC1=O,-127
21,CCc1nnsc1C(=O)NC1CCN(CCOc2ccc(Br)cc2)CC1,2.8
22,CC(C)(O)CCc1ccc(C(=O)N2Cc3cnn(CCO)c3C2)cc1,-86.5
23,N#CCCN(CCC#N)Cc1ccc(Br)c2cccnc12,-103.4
